Experimental findings from PubChem BioAssay (EPA / NIEHS) are described below.

Results filed as inconclusive are left out. The source made the active and inactive calls. Rule for the calls, unless noted: active = hit-call score of the fitted dose curve at least 0.9, where 1 is the maximum; inactive = score below 0.9.

A short description of assay [1]: ATG_PBREM_CIS: Attagene CIS-FACTORIAL HepG2 Assay for human Phenobarbital-responsive Enhancer Module (PBREM) (AID 2282955). Particulars: HepG2 PBREM cis-reporter, Attagene multiplexed transcription; actives raise or lower the signal. In short, it runs like this: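 Multiplexed cis-reporter readout in human hepatoma HepG2 cells; PBREM-regulated transcript quantified after 24 h exposure by fluorescent RT-PCR fragment analysis. Signal changes up or down fitted relative to DMSO.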

Assay [2] is described as follows: ATG_PXRE_CIS: Attagene CIS-FACTORIAL HepG2 Assay for human Pregnane X Receptor Element (PXRE) (AID 2282957). Particulars: HepG2 Attagene CIS-FACTORIAL PXRE reporter, mRNA; actives raise or lower the signal. In short, it runs like this: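 Multiplexed cis-reporter assay in transiently transfected human HepG2 cells; 24 h chemical exposure. Reporter transcripts quantified by RT-PCR with fluorescent labeling and capillary electrophoresis.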

Assay [3] is described as follows: ATG_PPRE_CIS: Attagene CIS-FACTORIAL HepG2 Assay for human Peroxisome Proliferator-activated Response Element (PPRE) (AID 2282958). The note with it: HepG2 PPRE cis-element reporter, Attagene transcription factor profiling; actives raise or lower the signal. In short, it runs like this:
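DMSO served as negative control and baseline for bidirectional curve fitting. Signal came from PPRE-regulated reporter mRNA in HepG2 cells, measured 24 h post-dosing by RT-PCR, 6-FAM primer extension and capillary electrophoresis.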

The nature of assay [4]: ATG_Sox_CIS: Attagene CIS-FACTORIAL HepG2 Assay for human SRY-box transcription factor (SOX) (AID 2282960). The note with it: HepG2 Attagene cis-factorial SOX reporter, mRNA; actives raise or lower the signal. The method in brief:
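Fluorescence-labelled cDNA fragments from reporter transcripts, sized by CE, give the signal. Cells: HepG2, transiently transfected with cis-regulated reporter units. Exposure 24 h; DMSO negative control; bidirectional curve fitting.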

Assay [5] addresses Transcription factor Sp1 (Homo sapiens) (UniProt P08047). Briefly: ATG_Sp1_CIS: Attagene CIS-FACTORIAL HepG2 Assay for human Specificity Protein 1 (Sp1) (AID 2282961). Particulars: HepG2 Sp1 cis-reporter transcription, actives raise or lower the signal. The method in brief: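 Chemicals are dosed onto HepG2 cells transfected with multiple cis-promoter reporter constructs, and after 24 h reporter RNA is reverse-transcribed, PCR-amplified and resolved by capillary electrophoresis for fluorescence quantitation; activity is scored up or down against DMSO.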

Assay [6] can be described thus: ATG_SREBP_CIS: Attagene CIS-FACTORIAL HepG2 Assay for human Sterol Regulatory Element Binding (SREBP) (AID 2282962). Particulars: HepG2 Attagene cis-factorial SREBP reporter, mRNA; actives raise or lower the signal. In short, it runs like this:
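HepG2 cells transiently transfected with multiplexed cis-element reporter units report endogenous transcription factor activity. After 24 h of chemical exposure, reporter mRNA was quantified by RT-PCR, 6-FAM labelling, HpaI digestion and capillary electrophoresis; bidirectional fits used DMSO as baseline.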

Assay [7] has as its target Signal transducer and activator of transcription 3 (Homo sapiens) (UniProt P40763). As to the kind of experiment: ATG_STAT3_CIS: Attagene CIS-FACTORIAL HepG2 Assay for human Signal Transducer and Activator of Transcription 3 (STAT3) (AID 2282963). The note with it: HepG2, Attagene cis-factorial STAT3 reporter transcription; actives raise or lower the signal. The method in brief:
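After a 24 h compound incubation, total RNA from MRTU-transfected HepG2 cells was converted to cDNA and reporter sequences PCR-amplified, labelled and profiled by capillary electrophoresis. Gain and loss of signal were referenced to DMSO.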

Assay [8] can be described thus: ATG_TA_CIS: Attagene CIS-FACTORIAL HepG2 Assay for human TA Basal Promoter (AID 2282964). Particulars: HepG2 Attagene CIS-factorial TA basal promoter reporter; actives raise or lower the signal. The method in brief:
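Steps: transfect HepG2 with MRTUs; dose 24 h; isolate RNA, DNase-treat, reverse-transcribe; PCR and FAM-label reporter cDNA; digest with HpaI 2h at 37 C; run capillary electrophoresis. Activity fitted both directions against DMSO.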

Assay [9] is described as follows: ATG_TCF_b_cat_CIS: Attagene CIS-FACTORIAL HepG2 Assay for human T-Cell-Factor with beta-catenin (TCF/b-cat) (AID 2282965). Particulars: HepG2 TCF/beta-catenin cis-reporter transcription, actives raise or lower the signal. The method in brief: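 Endogenous transcription factor activity is captured through cis-promoter reporter constructs transiently introduced into human HepG2 liver cells. Induced reporter mRNA is measured after 24 h and fitted bidirectionally relative to DMSO.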

Assay [10] in a line: ATG_TAL_CIS: Attagene CIS-FACTORIAL HepG2 Assay for human TAL Basal Promoter (AID 2282966).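 Note: background control endpoint measuring basal TAL promoter reporter mRNA not a specific factor.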 The note with it: HepG2 Attagene cis-factorial TAL promoter reporter; actives raise or lower the signal. The method in brief: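 Steps: transfect HepG2 with multiple reporter transcription units; dose 24 h; isolate RNA, reverse-transcribe, PCR-amplify, label with 6-FAM, digest with HpaI; resolve by capillary electrophoresis. Bidirectional fitting against DMSO baseline.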

Assay [11] is described as follows: ATG_TGFb_CIS: Attagene CIS-FACTORIAL HepG2 Assay for human Transforming Growth Factor (TGF) (AID 2282967). Particulars: HepG2 Attagene CIS TGFb reporter, mRNA transcription; actives raise or lower the signal. The method in brief: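 Cells were dosed for 24 hours, after which total RNA was reverse-transcribed and reporter sequences amplified, labeled and sized by capillary electrophoresis. Activity was fitted in both directions against DMSO.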

The nature of assay [12]: ATG_VDRE_CIS: Attagene CIS-FACTORIAL HepG2 Assay for human Vitamin D Receptor Element (VDRE) (AID 2282968). Particulars: HepG2 VDRE cis-reporter transcription, actives raise or lower the signal. In short, it runs like this:
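In transiently transfected HepG2 liver cells, gain or loss of reporter mRNA after 24 h exposure is scored relative to DMSO, using fluorescence detection by capillary electrophoresis of RT-PCR products.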

In assay [13] the target is Nuclear receptor subfamily 1 group I member 3 (Homo sapiens) (UniProt Q14994). Briefly: ATG_CAR_TRANS: Attagene TRANS-FACTORIAL HepG2 Assay for human Constitutive Androstane Receptor (CAR) (AID 2282969; active = hit-call score of the fitted dose curve at least 0.9, where 1 is the maximum;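 note: activators raise reporter mRNA above DMSO so AC50 marks induction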). The note with it: HepG2 Attagene TRANS-FACTORIAL CAR reporter. The method in brief: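 Readout is reporter mRNA induction, quantified by fluorescent primer extension and capillary electrophoresis after RT-PCR. Cells were HepG2 transiently carrying chimeric NR-Gal4 constructs with GAL4-UAS reporters, treated for 24 h; activity scored upward from DMSO.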

For assay [14], the target named is Steroid hormone receptor ERR1 (Homo sapiens) (UniProt P11474). As to the kind of experiment: ATG_ERRa_TRANS: Attagene TRANS-FACTORIAL HepG2 Assay for human Estrogen-Related Receptor alpha (ERRa) (AID 2282971; active = hit-call score of the fitted dose curve at least 0.9, where 1 is the maximum). The note with it: HepG2 Attagene TRANS reporter, ERRa transactivation. The method in brief: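 Signal gain relative to DMSO for an ERRa-Gal4 chimeric receptor, read as reporter mRNA by RT-PCR/capillary electrophoresis. Human HepG2 liver cells, transient multiplex reporter transfection, 24 h chemical exposure.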

Assay [15] concerns the target X-box-binding protein 1 (Homo sapiens) (UniProt P17861). As to the kind of experiment: ATG_Xbp1_CIS: Attagene CIS-FACTORIAL HepG2 Assay for human X-box Binding Protein 1 (XBP1) (AID 2282972). Particulars: HepG2 XBP1 cis-element reporter, Attagene multiplex; actives raise or lower the signal. In short, it runs like this: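 HepG2 cells transiently transfected with cis-regulated multiple reporter transcription units; endogenous transcription factor activity measured 24 hours after chemical dosing. Reporter mRNA quantified by RT-PCR, 6-FAM primer extension, HpaI digestion and capillary electrophoresis; bidirectional fitting versus DMSO.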

Assay [16] has as its target Estrogen receptor (Homo sapiens) (UniProt P03372). As to the kind of experiment: ATG_ERa_TRANS: Attagene TRANS-FACTORIAL HepG2 Assay for human Estrogen Receptor alpha (ERa) (AID 2282970; active = hit-call score of the fitted dose curve at least 0.9, where 1 is the maximum). The note with it: HepG2 Attagene TRANS ERa GAL4 reporter, mRNA. In short, it runs like this:
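Multiplexed cell-based reporter format in HepG2: chimeric ERa-Gal4 protein drives GAL4-UAS reporter transcription. Fluorescent reporter mRNA quantified by capillary electrophoresis 24 hours after dosing; endpoint fitted as signal gain against DMSO.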

Assay [17] in a line: ATG_M_19_TRANS: Attagene TRANS-FACTORIAL HepG2 Assay for M19 Transcription Factor (Internal Marker) (AID 2282974; active = hit-call score of the fitted dose curve at least 0.9, where 1 is the maximum). Particulars: HepG2 Attagene TRANS-FACTORIAL M19 internal marker reporter. In short, it runs like this: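 Multiplexed TRANS format: HepG2 liver cells bearing transient GAL4-UAS reporter units, chemical treatment 24 h, reporter transcripts quantified by RT-PCR plus capillary electrophoresis. DMSO defines baseline.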

The nature of assay [18]: ATG_GAL4_TRANS: Attagene TRANS-FACTORIAL HepG2 Assay for GAL4 (Internal Marker) (AID 2282976; active = hit-call score of the fitted dose curve at least 0.9, where 1 is the maximum). Particulars: HepG2 Attagene TRANS GAL4 internal marker reporter. In short, it runs like this: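 Liver HepG2 line bearing multiplexed GAL4-UAS reporter constructs; 24 h chemical treatment. Transcripts were quantified as fluorescent fragments on capillary electrophoresis after RT-PCR and HpaI cut, with activity fitted upward from DMSO.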

Assay [19] can be described thus: ATG_RORE_CIS: Attagene CIS-FACTORIAL HepG2 Assay for human RAR-related Orphan Receptor Element (RORE) (AID 2282959). The note with it: HepG2 Attagene cis-factorial RORE reporter, mRNA; actives raise or lower the signal. In short, it runs like this: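 Transfect HepG2 with MRTUs; treat 24 h; extract RNA; RT with oligo(dT); PCR with reporter-specific primers; 6-FAM primer extension; HpaI digest 2 h at 37 C; capillary electrophoresis. Fit vs DMSO, bidirectional.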

The target in assay [20] is Paired box protein Pax-6 (Homo sapiens) (UniProt P26367). Briefly: ATG_Pax6_CIS: Attagene CIS-FACTORIAL HepG2 Assay for human Paired Box 6 (PAX6) (AID 2282956). The note with it: HepG2 CIS-FACTORIAL PAX6 reporter transcription, RNA readout; actives raise or lower the signal. In short, it runs like this: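 HepG2 cells transiently transfected with multiplexed cis-promoter reporter units (endogenous TF activity) were dosed for 24 h. Reporter mRNA was quantified by RT-PCR, 6-FAM labeling, HpaI digestion and capillary electrophoresis; bidirectional fitting versus DMSO baseline.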
Chain of Paired box protein Pax-6 (Homo sapiens) (P26367 whole entry, looked up): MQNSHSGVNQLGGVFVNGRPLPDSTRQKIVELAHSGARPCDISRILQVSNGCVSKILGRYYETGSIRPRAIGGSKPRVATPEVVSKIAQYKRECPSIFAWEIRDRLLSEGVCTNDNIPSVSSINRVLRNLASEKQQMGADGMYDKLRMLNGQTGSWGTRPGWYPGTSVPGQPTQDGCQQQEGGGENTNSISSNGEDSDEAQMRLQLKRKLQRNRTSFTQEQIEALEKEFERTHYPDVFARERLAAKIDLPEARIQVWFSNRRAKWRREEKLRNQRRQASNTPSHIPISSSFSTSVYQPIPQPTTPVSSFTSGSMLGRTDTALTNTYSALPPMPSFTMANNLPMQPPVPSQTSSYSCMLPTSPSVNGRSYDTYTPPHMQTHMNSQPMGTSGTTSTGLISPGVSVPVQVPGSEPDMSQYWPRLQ

Chain of X-box-binding protein 1 (Homo sapiens) (P17861 whole entry, looked up): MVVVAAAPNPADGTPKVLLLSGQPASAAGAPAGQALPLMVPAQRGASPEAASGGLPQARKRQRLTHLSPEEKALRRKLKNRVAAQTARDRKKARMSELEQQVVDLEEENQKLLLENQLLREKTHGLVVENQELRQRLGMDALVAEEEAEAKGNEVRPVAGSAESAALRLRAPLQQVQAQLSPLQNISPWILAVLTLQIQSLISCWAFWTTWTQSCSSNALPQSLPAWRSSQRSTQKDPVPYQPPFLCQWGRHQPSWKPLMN
Chain of Signal transducer and activator of transcription 3 (Homo sapiens) (P40763 whole entry, looked up): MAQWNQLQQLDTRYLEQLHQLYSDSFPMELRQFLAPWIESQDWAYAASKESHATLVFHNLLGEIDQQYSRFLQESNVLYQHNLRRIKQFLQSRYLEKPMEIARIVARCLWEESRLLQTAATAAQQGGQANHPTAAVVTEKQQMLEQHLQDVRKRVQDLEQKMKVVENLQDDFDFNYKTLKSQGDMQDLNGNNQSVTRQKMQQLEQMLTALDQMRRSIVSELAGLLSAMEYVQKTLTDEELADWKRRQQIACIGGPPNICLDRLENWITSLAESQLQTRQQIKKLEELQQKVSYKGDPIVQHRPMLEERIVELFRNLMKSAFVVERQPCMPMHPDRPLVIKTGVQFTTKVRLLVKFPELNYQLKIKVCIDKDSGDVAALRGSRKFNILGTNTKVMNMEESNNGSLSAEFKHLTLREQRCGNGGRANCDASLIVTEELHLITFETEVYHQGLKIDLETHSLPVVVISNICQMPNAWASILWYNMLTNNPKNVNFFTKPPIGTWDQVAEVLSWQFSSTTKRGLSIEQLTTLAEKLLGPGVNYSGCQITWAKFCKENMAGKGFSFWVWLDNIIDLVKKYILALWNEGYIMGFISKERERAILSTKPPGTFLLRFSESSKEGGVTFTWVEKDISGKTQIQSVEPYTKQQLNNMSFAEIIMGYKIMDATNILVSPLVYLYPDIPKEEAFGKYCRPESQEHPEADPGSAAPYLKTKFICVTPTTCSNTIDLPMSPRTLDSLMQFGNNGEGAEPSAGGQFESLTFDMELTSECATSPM
Chain of Steroid hormone receptor ERR1 (Homo sapiens) (P11474 whole entry, looked up, the tested form may be a part): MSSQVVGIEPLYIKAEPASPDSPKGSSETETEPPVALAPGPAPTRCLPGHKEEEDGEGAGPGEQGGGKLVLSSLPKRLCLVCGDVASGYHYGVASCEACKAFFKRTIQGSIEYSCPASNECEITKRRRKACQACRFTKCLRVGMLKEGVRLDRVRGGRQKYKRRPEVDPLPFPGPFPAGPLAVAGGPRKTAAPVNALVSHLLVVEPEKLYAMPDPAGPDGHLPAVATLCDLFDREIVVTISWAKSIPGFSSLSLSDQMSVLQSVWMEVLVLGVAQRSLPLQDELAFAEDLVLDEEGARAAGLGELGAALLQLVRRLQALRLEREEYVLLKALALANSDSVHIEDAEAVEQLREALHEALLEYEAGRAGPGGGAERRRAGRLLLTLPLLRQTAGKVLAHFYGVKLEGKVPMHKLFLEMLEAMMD
Chain of Transcription factor Sp1 (Homo sapiens) (P08047 whole entry, looked up): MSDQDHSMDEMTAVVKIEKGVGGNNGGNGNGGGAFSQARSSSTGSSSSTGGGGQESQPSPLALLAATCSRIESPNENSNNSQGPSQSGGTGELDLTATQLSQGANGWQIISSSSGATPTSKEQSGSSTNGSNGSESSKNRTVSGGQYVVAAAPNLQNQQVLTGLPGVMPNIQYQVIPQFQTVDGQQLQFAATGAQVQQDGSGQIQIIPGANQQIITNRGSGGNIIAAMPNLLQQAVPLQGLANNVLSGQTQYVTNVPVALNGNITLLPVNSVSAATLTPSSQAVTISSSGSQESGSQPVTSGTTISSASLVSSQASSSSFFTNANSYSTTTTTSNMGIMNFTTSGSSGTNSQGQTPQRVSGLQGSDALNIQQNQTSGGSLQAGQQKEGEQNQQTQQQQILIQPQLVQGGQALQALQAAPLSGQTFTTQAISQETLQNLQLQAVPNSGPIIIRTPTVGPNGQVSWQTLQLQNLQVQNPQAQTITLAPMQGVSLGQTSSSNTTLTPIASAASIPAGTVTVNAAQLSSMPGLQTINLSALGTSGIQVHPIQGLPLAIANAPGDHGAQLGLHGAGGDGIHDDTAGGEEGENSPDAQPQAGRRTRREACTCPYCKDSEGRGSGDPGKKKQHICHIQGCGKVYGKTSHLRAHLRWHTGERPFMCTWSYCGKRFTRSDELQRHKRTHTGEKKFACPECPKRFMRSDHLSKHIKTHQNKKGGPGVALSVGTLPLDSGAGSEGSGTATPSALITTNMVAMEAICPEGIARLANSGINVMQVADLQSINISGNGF
Chain of Estrogen receptor (Homo sapiens) (P03372 whole entry, looked up, the tested form may be a part): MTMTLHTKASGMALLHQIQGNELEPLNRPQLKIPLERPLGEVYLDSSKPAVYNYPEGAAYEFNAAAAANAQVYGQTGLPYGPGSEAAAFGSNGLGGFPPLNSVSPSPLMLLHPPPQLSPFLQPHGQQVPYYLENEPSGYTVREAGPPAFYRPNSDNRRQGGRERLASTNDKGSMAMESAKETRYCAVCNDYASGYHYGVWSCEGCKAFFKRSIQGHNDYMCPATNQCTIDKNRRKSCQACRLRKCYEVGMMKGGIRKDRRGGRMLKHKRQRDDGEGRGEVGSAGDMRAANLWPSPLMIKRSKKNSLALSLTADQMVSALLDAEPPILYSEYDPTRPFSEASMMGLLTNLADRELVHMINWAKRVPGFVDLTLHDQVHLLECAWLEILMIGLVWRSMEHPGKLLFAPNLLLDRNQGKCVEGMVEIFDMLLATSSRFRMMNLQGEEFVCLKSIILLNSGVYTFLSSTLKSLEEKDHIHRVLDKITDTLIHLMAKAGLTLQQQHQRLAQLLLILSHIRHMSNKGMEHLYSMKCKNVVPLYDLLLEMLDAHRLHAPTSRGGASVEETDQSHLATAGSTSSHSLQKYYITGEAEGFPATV
Chain of Nuclear receptor subfamily 1 group I member 3 (Homo sapiens) (Q14994 whole entry, looked up, the tested form may be a part): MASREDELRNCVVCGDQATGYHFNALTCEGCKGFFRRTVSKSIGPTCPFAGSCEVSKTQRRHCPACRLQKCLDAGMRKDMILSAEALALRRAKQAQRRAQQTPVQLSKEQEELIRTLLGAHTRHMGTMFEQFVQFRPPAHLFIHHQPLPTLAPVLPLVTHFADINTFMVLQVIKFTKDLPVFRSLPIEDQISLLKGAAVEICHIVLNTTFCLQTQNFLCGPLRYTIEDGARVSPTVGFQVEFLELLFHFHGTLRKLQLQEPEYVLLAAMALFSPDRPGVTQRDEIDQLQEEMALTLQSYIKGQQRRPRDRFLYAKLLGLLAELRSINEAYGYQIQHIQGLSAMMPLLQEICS

The term AC50 denotes the concentration giving half of the maximal activity seen. Consider `CC1=CCC(=O)O1`, for which the result in assay [1], in [3], in assay [4], in assay [5], in [6] and in assay [7] was inactive. Further, the compound was classed as inactive in assay [8], in assay [9], in assay [10], in [11], in [12] and in [13]. Moreover, the compound was classed as inactive in [14] and in assay [15]. Also, the AC50 in assay [2] was 26.7 µM (active).

Turning to `CC(C)CCCC(C)CCO` (centres undefined), the outcome in [1], in assay [2], in assay [3], in [4], in assay [5] and in assay [6] was inactive. Also, the outcome in assay [7], in assay [8], in [9], in [10], in assay [11] and in assay [12] was inactive. The outcome in [16], in assay [15], in assay [17] and in assay [18] was inactive.

In the case of `CCCCCCCCCc1ccc(OCCO)cc1`, the result in [1], in [3], in assay [19], in assay [4], in [8] and in [10] was inactive. Besides, the call in assay [11], in assay [12], in assay [16], in [15] and in [17] was inactive. Further, the AC50 in [2] was 0.64 µM (active); in assay [5], 13.3 µM (active); in assay [6] it was 3.56 µM (active); in [7] it was 19.5 µM (active).

Regarding `FC(F)(F)C(F)(F)C(F)(F)C(F)(F)C(F)(F)C(F)(F)CC[Si](Cl)(Cl)Cl`, the result in assay [1], in assay [20], in [2], in assay [3], in assay [4] and in assay [5] was inactive. Moreover, the result in assay [6], in assay [7], in [9], in [10], in [11] and in [16] was inactive. Further, the outcome in [14], in assay [15] and in assay [18] was inactive.

As to `Nc1cc([N+](=O)[O-])cc(Cl)c1O`, the result in [1], in assay [3], in assay [19], in assay [4], in assay [5] and in assay [6] was inactive. Further, the call in [7], in assay [8], in assay [9], in [10], in assay [11] and in assay [12] was inactive. In addition, the result in [16], in assay [15], in assay [17] and in [18] was inactive. Besides, the AC50 in [2] is 5.15 µM (active).

As for `C=CC(=O)OCCC(F)(F)C(F)(F)C(F)(F)C(F)(F)F`, the compound was classed as inactive in [20], in [3], in [19], in assay [4], in assay [5] and in [6]. Moreover, the call in assay [7], in assay [10], in assay [11], in assay [12], in assay [14] and in assay [15] was inactive. Further, the compound was called inactive in assay [18]. In addition, the AC50 in assay [2] is 43.8 µM (active).

With `OCC(F)(F)C(F)(F)C(F)(F)C(F)(F)C(F)(F)C(F)(F)C(F)(F)C(F)(F)CO`, the outcome in assay [20], in assay [3], in [19], in assay [4], in assay [5] and in assay [6] was inactive. For the same compound, the call in [7], in assay [8], in [9], in assay [10], in assay [11] and in assay [12] was inactive. Further, the outcome in assay [14], in [15] and in assay [18] was inactive. Further, the AC50 was 16.6 µM (active) in assay [2] and 0.178 µM (active) in [16].
